Screening results deposited in PubChem by National Center for Advancing Translational Sciences (NCATS).
AMA1 RON2 block: qHTS for Inhibitors of AMA1-RON; Towards Development of Antimalarial Drug Lead: Primary Screen; Potency, µM (highest dose often 58.2 µM), most hits filed as inhibitors; AlphaScreen AMA1-biotinylated RON2 peptide binding; 0.2% of 360,000 active; Plasmodium falciparum AMA1 (3D7) - RON2 peptide interaction; note: nearly all actives have a fitted effect of over 45% in size
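AMA1 (3D7) with his tag at 25 nM final met compounds first, then biotinylated RON2 peptide at 25 nM; detection used donor plus acceptor beads, 10 µg/mL apiece, read by AlphaScreen after 30 min at room temperature.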
SARS PLpro yeast: qHTS of Yeast-based Assay for SARS-CoV PLP | S. cerevisiae expressing SARS-CoV PLpro, growth rescue | Potency, µM (doses to about 32.9 µM), actives largely listed as activators | AID 485353, 2010 | 0.19% of 330,000 active; calls by dose curve; note: nearly all actives have a fitted effect of over 55% in size
HCV inh: qHTS Assay for Inhibitors of Hepatitis C Virus (HCV); 3.4% of 340,000 active; Huh7.5.1 HCVcc-Cre infection, luciferase reporter, 44 h; Potency, µM (top dose mostly 41.8 µM), most hits filed as inhibitors
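Whole-lifecycle infectious HCVcc-Cre system; cells 1,000/well, compound then virus (~0.5 moi) added 4 h after plating, 44 h culture. Luciferase read 15 sec following 15 min substrate incubation, room temp.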
Pf growth 96h: Primary qHTS for delayed death inhibitors of the malarial parasite plastid, 96 hour incubation; P. falciparum luciferase reporter growth, 96 h; 6.9% of 320,000 active; Potency, µM (top dose mostly 28.7 µM), hits mostly inhibitors
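P. falciparum expressing integrated firefly luciferase, in erythrocytes at 2% hematocrit, 0.05% parasitemia, incubated with compounds 96 h at 37 C, 5% CO2. Growth inhibition read as loss of luminescence; two-generation exposure targets delayed-death apicoplast inhibitors.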
Pf growth 48h: Primary qHTS for delayed death inhibitors of the malarial parasite plastid, 48 hour incubation; P. falciparum luciferase growth in erythrocytes, 48 h; Potency, µM (top dose mostly 28.7 µM), hits mostly inhibitors; 5.9% of 310,000 active; AID 504832, 2011
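Luciferase-expressing P. falciparum in infected erythrocytes (2% hematocrit, 0.1% parasitemia final) in RPMI 1640/0.5% Albumax were exposed to compound for 48 hours at 37 C, 5% CO2; growth read as luminescence.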
NS1 inh: qHTS Assay for Inhibitors of Influenza NS1 Protein Function; Potency, µM (highest dose often 46.1 µM); 0.4% of 270,000 active; AID 2326, 2010; calls by dose curve; note: actives are rising curves; nearly all actives have a fitted effect of over 50% in size
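Recovery from NS1-induced slow growth read by OD600 in budding yeast switched to galactose assay medium (pH 6.0, -URA) at 1:100 dilution. Compound 23 nl per well; the matching strain lacking NS1 serves as control.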
A number is an active result; 0 = inactive; ? = inconclusive; - = no result shown; [ ] = remark or other dose. The list is not random: actives were taken first. Their share in the collection is about 12%. Unless noted, calls come from the whole dose curve; as a rule, active = well fitted curve in the direction sought with a large enough effect; inconclusive = small, poorly fitted or top-dose-only effect, or another doubt; inactive = no such curve, though single readings can be large; an effect the other way counts as inactive or inconclusive.

SMILES | AMA1 RON2 block | SARS PLpro yeast | HCV inh | Pf growth 96h | Pf growth 48h | NS1 inh
O=C(C1Cc2ccccc2CN1C(=O)c1ccccc1)N1CCN(c2ccccc2)CC1 (stereo unspecified) | 0 | 0 | 0 | 4.1µM | ? | 0
O=S(=O)(c1cnc(Cl)c(Br)c1)N1CCN(c2ncccn2)CC1 | 0 | 0 | 0 | ? | 0 | 0
CC(=O)Oc1c(Br)cc(N(C(C)=O)S(=O)(=O)c2ccccc2)c2ccccc12 | 0 | 0 | ? | ? | 3.3µM | 0
O=C(c1ccoc1)N1CCC2(CC1)Oc1ccc(Cl)cc1C(=O)C21CC(c2ccccc2)=NO1 (stereo unspecified) | 0 | 0 | 11µM | ? | 15µM | 0
CC(=O)Nc1nonc1NC(C)=O | 0 | 0 | 0 | 0 | 0 | ?
O=C(COc1coc(CN2CCc3ccccc3C2)cc1=O)Nc1cccc([N+](=O)[O-])c1 | 0 | 0 | ? | ? | 12µM | -
O=c1[nH]nc(-c2ccc[nH]2)[nH]1 | 0 | - | - | - | - | -
CC1=C(C(=O)OCc2ccccc2)C(c2cccc(Br)c2)NC(=O)N1 (stereo unspecified) | 0 | 0 | 0 | 0 | ? | 0
COCCCn1c(SCC(=O)N2CCOCC2)nc2cc(Cl)ccc2c1=O | 0 | 0 | 0 | 0 | 10.4µM | -
COc1cc2c(cc1O)CCC1C2CC[C@]2(C)[C@@H](O)CC[C@@H]12 (stereo partly specified) | - | - | - | - | - | 0
CCOC(=O)c1ccc(NC(=O)CN2CCN(C(=O)c3ccco3)CC2)cc1 | 0 | 0 | 0 | 0 | 9.3µM | 0
COc1cc(CN2CCNC(=O)C2CC(=O)N2CCCN(C(C)=O)CC2)cc(OC)c1 (stereo unspecified) | 0 | 0 | 0 | 0 | 0 | 0
CN(C(=O)COC(=O)c1cc(S(=O)(=O)N2CCCCC2)ccc1Cl)c1ccccc1 | 0 | 0 | 0 | ? | ? | -
CCCCOc1ccc(S(=O)(=O)Nc2ccc(NC(C)=O)cc2)cc1 | 0 | 0 | 8.91µM | ? | 0 | 0
CCCC(=O)C1=C(O)C(C(=O)OC)C(C)(C)CC1=NC(C)(C)C (stereo unspecified) | 0 | 0 | ? | - | ? | 0
CCn1cc(C(=O)NCCCN2CCCC(C)C2)c(=O)c2cc(S(=O)(=O)N3CCc4ccccc4C3)ccc21 (stereo unspecified) | 0 | 0 | 11µM | ? | ? | -
CC(NC(=O)c1ccc2c(c1)OCO2)C(c1cccs1)N1CCN(c2ccccc2)CC1 (stereo unspecified) | ? | 0 | 0 | 11.7µM | 0 | 0
O=c1c2c([nH]c3ccccc13)C(=C1CCCC1)CC2 | ? | 0 | 0 | 0 | 13µM | 0
Cc1cc(=O)oc2cc(OCC(=O)NCc3ccccn3)ccc12 | 0 | 0 | 0 | ? | ? | 0
Cc1ccc[n+](C(C)C(=O)c2ccc(-c3ccccc3)cc2)c1 (stereo unspecified) | 0 | 0 | 0 | ? | ? | 0
CCCn1c(SCC(=O)NCCc2ccccc2)nnc1C(C)C | 0 | 0 | 0 | 0 | 0 | 0
O=C(CCC(=O)c1cccs1)NCc1ccccc1Cl | 0 | 0 | 0 | - | - | -
O=C(c1ccc(Cl)nc1)N1CCN(S(=O)(=O)c2ccc(Cl)cc2)CC1 | 0 | 0 | 0 | 0 | 0 | -
Cc1cc(=O)oc2cc(NC(=O)C(C)N3C(=O)C4CCCCC4C3=O)ccc12 (stereo unspecified) | 0 | 0 | 0 | 0 | 0 | -
CCc1cccc(C)c1NC(=S)NCc1ccc2[nH]c(C)cc2c1 | 0 | ? | ? | 10µM | 13µM | ?
SMILES | AMA1 RON2 block | SARS PLpro yeast | HCV inh | Pf growth 96h | Pf growth 48h | NS1 inh
COc1cc2[nH]c3c(=O)n4c(nc3c2cc1OC)SCCC4 | 0 | 0 | ? | 0 | 0 | -
CCOc1nc2cccc(C(=O)O)c2n1Cc1ccc(-c2ccccc2-c2nn[nH]n2)cc1 | - | - | - | 2.1µM | ? | -
CN(C)CCCNC(=O)c1cc2sc3ccccc3c2s1 | 0 | 0 | 10µM | ? | ? | 0
O=C(O)C1=CC[C@@H](c2ccc(Cl)cc2)N(S(=O)(=O)c2ccc(Cl)cc2)[C@H]1c1ccccc1 | 0 | 0 | 0 | ? | 0 | -
Cc1cc(S(=O)(=O)Nc2ccc(C(=O)NCC3(N4CCCCC4)CCCCC3)cc2)ccc1F | 0 | 0 | 0 | 13µM | ? | -
CC(N)(Cc1ccc(O)c(O)c1)C(=O)O (stereo unspecified) | - | - | - | - | - | 0
COc1ccc(NC(=O)CN(C)C(=O)CNC(=O)Cc2cccc3ccccc23)cc1 | 0 | ? | 0 | 0 | 0 | 0
CC(=O)n1cc([C@H]2C=C(C(=O)NCc3ccccc3)O[C@@H](OCc3ccc(CO)cc3)C2)c2ccccc21 | 0 | 0 | ? | 2.1µM | ? | ?
